Assay [1] can be described thus: NCI Yeast Anticancer Drug Screen. Data for the rad50 strain (AID 155).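 Further: 0% = growth of vehicle-only cultures of the same strain.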 The conditions noted are these: S. cerevisiae rad50 strain growth inhibition, active compounds read high. In short, it runs like this: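 Relative growth inhibition (compound vs vehicle) was measured in yeast with a defined repair-gene alteration.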
A short description of assay [2]: NCI Yeast Anticancer Drug Screen. Data for the mec2-1 strain (AID 157). The conditions noted are these: S. cerevisiae mec2-1 strain, active compounds read high. An outline of the steps: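 Cells of the genetically defined mec2-1 yeast strain are incubated with test compound. Inhibition of growth is calculated against vehicle-treated controls.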
Assay [3] is described as follows: NCI Yeast Anticancer Drug Screen. Data for the sgs1 mgt1 strain (AID 161).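 Further: 0% = growth of cultures given vehicle only.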 The conditions noted are these: S. cerevisiae sgs1 mgt1 strain, active compounds read high. An outline of the steps: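 Test agents were incubated with a DNA-repair-mutant yeast strain. Growth was then read and compared against vehicle-treated controls.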
A short description of assay [4]: NCI Yeast Anticancer Drug Screen. Data for the cln2 rad14 strain (AID 165).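 Further: 0% = growth equal to vehicle treated cultures.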 The conditions noted are these: S. cerevisiae cln2 rad14 strain, active compounds read high. An outline of the steps: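 The screen exposed genetically defined yeast (cln2 rad14) to test compounds and scored growth inhibition relative to vehicle-treated controls.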
Assay [5] is described as follows: NCI Yeast Anticancer Drug Screen. Data for the bub3 strain (AID 167). The conditions noted are these: S. cerevisiae bub3 mutant strain, active compounds read high. In short, it runs like this:
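Screening used yeast with an engineered genetic alteration affecting cell cycle control. Compound-exposed cultures were compared with vehicle cultures, and reduced growth was taken as inhibition.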

Assay [6] is described as follows: NCI Yeast Anticancer Drug Screen. Data for the mlh1 rad18 strain (AID 175). The conditions noted are these: S. cerevisiae mlh1 rad18 strain growth inhibition, active compounds read high. An outline of the steps: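 Compound-treated yeast growth, normalised to vehicle controls. Strain bears defined DNA repair mutations.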
Setting [7] is: at 5.0 µM (retest, dose inferred, filed as 0.5).
[8] abbreviates: at 50.0 µM (retest, dose inferred, filed as 5.0).

Each structure is given as a SMILES string. The panel holds about 79,000 compounds, 15% with a hit somewhere; the sample as a whole holds those more often. Values without a mark were called inactive. Active and inactive are the calls of the source. No stated cut-off is given here; in the data, active means growth inhibition above about 70%; inactive means the rest.

Turning to `c1ccc2[nH]c(CN(CCN(Cc3nc4ccccc4[nH]3)Cc3nc4ccccc4[nH]3)Cc3nc4ccccc4[nH]3)nc2c1`, the growth inhibition was 97% (active) in assay [1] (setting [7]); 95% (active) in assay [1] (setting [8]); 91.1% (active) in assay [1] (at 50.0 µM); 97% (active) in assay [2] (setting [7]); 97% (active) in assay [2] (setting [8]); 91.5% (active) in assay [2] (at 50.0 µM). Also, the growth inhibition in assay [3] (setting [7]) was 99% (active); in assay [3] (setting [8]), 96% (active); in assay [3] (at 50.0 µM) it was 91% (active); in assay [4] (setting [7]), 99% (active); in assay [4] (setting [8]), 94% (active); in assay [4] (at 50.0 µM), 90.3% (active). Moreover, the growth inhibition in assay [5] (setting [7]) is 99% (active); in assay [5] (setting [8]), 95% (active); in assay [5] (at 50.0 µM) it was 89% (active); in assay [6] (setting [7]), 96% (active); in assay [6] (setting [8]), 93% (active); in assay [6] (at 50.0 µM) it was 89.7% (active).
As to `CSC(=Nc1ccccc1)NC(=O)Nc1ccc(Cl)cc1`, the growth inhibition in assay [1] (setting [7]) was -8%; in assay [1] (setting [8]) it was -11%; in assay [1] (at 50.0 µM), -1.45%; in assay [2] (setting [7]) it was 5%; in assay [2] (setting [8]), -15%; in assay [2] (at 50.0 µM), 5%. The growth inhibition in assay [3] (setting [7]) was -34%; in assay [3] (setting [8]), -17%; in assay [3] (at 50.0 µM) it was -2.1%; in assay [4] (setting [7]), -18%; in assay [4] (setting [8]), -17%; in assay [4] (at 50.0 µM), -31.2%. In addition, the growth inhibition in assay [5] (setting [7]) was -22%; in assay [5] (setting [8]), -4%; in assay [5] (at 50.0 µM) it was 2.55%; in assay [6] (setting [7]) it was -7%; in assay [6] (setting [8]), -5%; in assay [6] (at 50.0 µM), 3.15%.
Consider `C[C@H](CCC(=O)O)[C@H]1CC[C@H]2[C@@H]3CC[C@@H]4C[C@H](O)CC[C@]4(C)[C@H]3C[C@H](O)[C@]12C`, for which the growth inhibition in assay [1] (setting [7]) was -14%; in assay [1] (setting [8]) it was 95% (active); in assay [1] (at 50.0 µM), 99.2% (active); in assay [2] (setting [7]), 1%; in assay [2] (setting [8]), 98% (active); in assay [2] (at 50.0 µM), 98.8% (active). Further, the growth inhibition in assay [3] (setting [7]) is -1%; in assay [3] (setting [8]), 97% (active); in assay [3] (at 50.0 µM), 99.3% (active); in assay [4] (setting [7]), -34%; in assay [4] (setting [8]) it was 98% (active); in assay [4] (at 50.0 µM), 99.3% (active). The growth inhibition in assay [5] (setting [7]) was -16%; in assay [5] (setting [8]), 99% (active); in assay [5] (at 50.0 µM) it was 98.8% (active); in assay [6] (setting [7]) it was -11%; in assay [6] (setting [8]), 98% (active); in assay [6] (at 50.0 µM), 99% (active).
Turning to `CC[C@H](CC[C@@H](C)C1CC[C@H]2[C@@H]3CCC4=CC(=O)CC[C@]4(C)[C@H]3CC[C@]12C)C(C)C` (some centres not stated), the growth inhibition is -4% in assay [1] (setting [7]); 18% in assay [1] (setting [8]); 50.9% in assay [1] (at 50.0 µM); -8% in assay [2] (setting [7]); 65% in assay [2] (setting [8]); 35.7% in assay [2] (at 50.0 µM). For the same compound, the growth inhibition in assay [3] (setting [7]) is -8%; in assay [3] (setting [8]), 68%; in assay [3] (at 50.0 µM) it was 76% (active); in assay [4] (setting [7]), -6%; in assay [4] (setting [8]) it was 28%; in assay [4] (at 50.0 µM), 63.3%. The growth inhibition in assay [5] (setting [7]) was -10%; in assay [5] (setting [8]) it was 29%; in assay [5] (at 50.0 µM), 30.6%; in assay [6] (setting [7]), 20%; in assay [6] (setting [8]) it was 83% (active); in assay [6] (at 50.0 µM), 36%.
Consider `O=C1OC2(c3ccccc31)c1cc(I)c(O)c(I)c1Oc1c2cc(I)c(O)c1I`, for which the growth inhibition in assay [1] (setting [7]) was 32%; in assay [1] (setting [8]) it was 99% (active); in assay [1] (at 50.0 µM), 98.5% (active); in assay [2] (setting [7]), 61%; in assay [2] (setting [8]), 99% (active); in assay [2] (at 50.0 µM) it was 99.3% (active). Further, the growth inhibition is 21% in assay [3] (setting [7]); 56% in assay [3] (setting [8]); 99.6% (active) in assay [3] (at 50.0 µM); 15% in assay [4] (setting [7]); 98% (active) in assay [4] (setting [8]); 98.8% (active) in assay [4] (at 50.0 µM). Besides, the growth inhibition was 15% in assay [5] (setting [7]); 99% (active) in assay [5] (setting [8]); 99.2% (active) in assay [5] (at 50.0 µM); 62% in assay [6] (setting [7]); 99% (active) in assay [6] (setting [8]); 98.7% (active) in assay [6] (at 50.0 µM).
On to `CCNc1cc2c3c(c1)CCCN3CCC2`, for which the growth inhibition was 15% in assay [1] (setting [7]); 40% in assay [1] (setting [8]); -15.7% in assay [1] (at 50.0 µM); 13% in assay [2] (setting [7]); 27% in assay [2] (setting [8]); -20.7% in assay [2] (at 50.0 µM). In addition, the growth inhibition in assay [3] (setting [7]) is 14%; in assay [3] (setting [8]), 18%; in assay [3] (at 50.0 µM), -1.15%; in assay [4] (setting [7]), 20%; in assay [4] (setting [8]), 24%; in assay [4] (at 50.0 µM), -46.1%. The growth inhibition in assay [5] (setting [7]) was 15%; in assay [5] (setting [8]), 30%; in assay [5] (at 50.0 µM) it was -17%; in assay [6] (setting [7]), 17%; in assay [6] (setting [8]), 51%; in assay [6] (at 50.0 µM) it was -10.7%.
As to `N#C/C(=C/c1ccccc1B(O)O)C(=O)O`, the growth inhibition in assay [1] (setting [7]) was -151%; in assay [1] (setting [8]), -5%; in assay [1] (at 50.0 µM), 71.4% (active); in assay [2] (setting [7]), -49%; in assay [2] (setting [8]), -36%; in assay [2] (at 50.0 µM), 17%. Besides, the growth inhibition in assay [3] (setting [7]) was -61%; in assay [3] (setting [8]), -40%; in assay [3] (at 50.0 µM) it was 31.3%; in assay [4] (setting [7]), -62%; in assay [4] (setting [8]), -58%; in assay [4] (at 50.0 µM), 13.1%. The growth inhibition in assay [5] (setting [7]) is -77%; in assay [5] (setting [8]), -96%; in assay [5] (at 50.0 µM), -8.9%; in assay [6] (setting [7]), -140%; in assay [6] (setting [8]), -65%; in assay [6] (at 50.0 µM) it was 65.8%.
As to `CN(C)c1nc(-c2ccccc2)cc(-c2ccc(O)cc2)n1`, the growth inhibition was 14% in assay [1] (setting [7]); 93% (active) in assay [1] (setting [8]); 36.8% in assay [1] (at 50.0 µM); -10% in assay [2] (setting [7]); 27% in assay [2] (setting [8]); 13.7% in assay [2] (at 50.0 µM). For the same compound, the growth inhibition in assay [3] (setting [7]) was 22%; in assay [3] (setting [8]) it was 92% (active); in assay [3] (at 50.0 µM), 45.9%; in assay [4] (setting [7]) it was 22%; in assay [4] (setting [8]), 48%; in assay [4] (at 50.0 µM), 45.5%. Moreover, the growth inhibition is -2% in assay [5] (setting [7]); 77% (active) in assay [5] (setting [8]); 60.5% in assay [5] (at 50.0 µM); 24% in assay [6] (setting [7]); 88% (active) in assay [6] (setting [8]); 68.2% in assay [6] (at 50.0 µM).
Turning to `COc1ccc(/C=C/c2cc(OC)c(OC)c(OC)c2)cc1O[Si](C)(C)C(C)(C)C`, the growth inhibition is 1% in assay [1] (setting [7]); -9% in assay [1] (setting [8]); -2.65% in assay [1] (at 50.0 µM); 0% in assay [2] (setting [7]); -3% in assay [2] (setting [8]); -1.75% in assay [2] (at 50.0 µM). The growth inhibition in assay [3] (setting [7]) is -1%; in assay [3] (setting [8]) it was -5%; in assay [3] (at 50.0 µM) it was 13.6%; in assay [4] (setting [7]) it was 1%; in assay [4] (setting [8]), -4%; in assay [4] (at 50.0 µM), 53.2%. Further, the growth inhibition in assay [5] (setting [7]) was -1%; in assay [5] (setting [8]) it was -7%; in assay [5] (at 50.0 µM), -37.5%; in assay [6] (setting [7]), 1%; in assay [6] (setting [8]), -6%; in assay [6] (at 50.0 µM) it was -4.45%.
